# From PubChem
# Compounds with a hit are over-represented: about 1.2% of the library has one in this group of screens.
# UGM FP inh – inhibitors of M. tuberculosis UDP-galactopyranose mutase. P9WIQ1. purified UGM, fluorescence polarization probe displacement. inhibition, % at 10 µM. hit rate 0.06% among 320,000; in the data active = inhibition above about 10%, passing the limit was not always enough
# PrPC TRFRET – cell surface PrPC inhibition, primary TR-FRET screen. TR-FRET read-out. hit rate 0.43% among 370,000. P04156. inhibition, % at 13.8 µM; in the data active = inhibition above about 24%; also: 0% = median of the test wells and 100% = reference compound wells
# Rv3671c inh – Rv3671c (M. tuberculosis) protease inhibition. hit rate 0.048% among 320,000. inhibition, % at 5.96 µM. AID 2606; in the data active = inhibition above about 38%;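 also: extracellular domain of Rv3671c used as enzyme; 0% = enzyme with DMSO and 100% = no enzyme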
# Target sequence (P9WHR9 whole entry, looked up, the tested form may be a part): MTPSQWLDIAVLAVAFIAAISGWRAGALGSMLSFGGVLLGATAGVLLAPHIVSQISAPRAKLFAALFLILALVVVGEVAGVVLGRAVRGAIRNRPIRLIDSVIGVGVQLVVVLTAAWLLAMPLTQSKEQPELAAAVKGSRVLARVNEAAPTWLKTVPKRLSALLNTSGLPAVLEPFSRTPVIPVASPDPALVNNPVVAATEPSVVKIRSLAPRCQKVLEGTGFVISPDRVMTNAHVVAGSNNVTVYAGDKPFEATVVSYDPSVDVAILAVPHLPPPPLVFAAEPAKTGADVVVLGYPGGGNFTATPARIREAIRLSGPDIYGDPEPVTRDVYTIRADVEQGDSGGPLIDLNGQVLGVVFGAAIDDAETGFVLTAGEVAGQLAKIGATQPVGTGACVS
# SSB-PriA inh – blocks PriA binding to SSB C-terminal tail | AlphaScreen SSBct-PriA binding, biotinylated peptide | hit rate 0.6% among 430,000 | inhibition, % at 33 µM | AID 1272365; in the data active = inhibition mostly above about 37%, no sharp cut-off; inactive = mostly below about 20%;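 also: plate controls were negative control peptide for no effect and reference peptide for full effect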
# FadD28 FP inh – inhibitors of Mycobacterium tuberculosis FadD28 bisubstrate binding; hit rate 0.22% among 360,000; FadD28 bisubstrate probe binding, fluorescence polarization; inhibition, % at 12.5 µM; in the data active = inhibition above about 8.5%, passing the limit was not always enough
# PrP UTR inh – suppresses PrP 5' UTR mRNA reporter expression. cell-based PrP 5' UTR mRNA reporter, plate reader. inhibition, % (test concentration not listed). hit rate 0.35% among 340,000; in the data active = inhibition above about 52%; also: 0 = median of the neutral control wells
# Numbers without * were called inactive; nt = no result given.
SMILES,UGM FP inh,PrPC TRFRET,Rv3671c inh,SSB-PriA inh,FadD28 FP inh,PrP UTR inh
COc1ccc(-c2csc(CN3CCN(C(=O)c4ccc(Br)o4)CC3)n2)cc1,nt,nt,nt,44.0*,nt,nt
Cc1nc(C(=O)NCCCn2ccc3cccnc32)cs1,nt,nt,nt,-9.0,nt,nt
COCCN1CCCc2ccc(NC(=O)c3cc(C)cc(C)c3)cc21,nt,nt,nt,62.0*,nt,nt
CN(CCO)c1ncnc2nc[nH]c12,-0.8,-1.2,6.0,104.2*,-1.1,-24.6
COc1ccc(CCNC(=O)CSc2ccc(-c3ccccn3)nn2)cc1OC,nt,nt,nt,93.8*,nt,nt
COc1cc2c(c(OC)c1OC)-c1ccc(OC)c(=O)cc1[C@@H](NC(C)=O)CC2,-1.1,-1.2,-2.4,-5.1,-1.0,49.5
O=[N+]([O-])c1ccc(NN=C2CC3CC=CC23)c([N+](=O)[O-])c1 (centres undefined),nt,nt,nt,52.1*,nt,nt
Cc1ccccc1-c1n[nH]c(=O)o1,nt,nt,nt,1.0,nt,nt
CCOC(=O)N1CCN(C(=O)Cc2cn(Cc3ccccc3)c3ccccc23)CC1,nt,nt,nt,-12.0,nt,nt
O=C(CSCc1ccccc1)NCCn1nc(-c2ccccn2)cc1C1CC1,nt,nt,nt,3.0,nt,nt
O=C(COC(=O)c1ccc([N+](=O)[O-])o1)NC1CCCC1,21.4*,-18.6,-11.3,0.8,-1.2,-26.1
Cc1ccc(C(=O)Nn2c(O)c(C=C3N=c4ccccc4=N3)sc2=S)cc1,-1.1,-2.4,-5.0,-6.0,2.2,nt
Oc1ccccc1/C=C/c1ccc2ccccc2n1,nt,nt,nt,4.0,nt,nt
O=C(CSc1ccc(-c2ccccn2)nn1)Nc1cccc([N+](=O)[O-])c1,nt,nt,nt,48.0*,nt,nt
CC(C)(C)c1ccc(NC(=O)C(=O)C2C(=O)Nc3ccccc32)cc1 (centres undefined),-2.3,3.2,4.2,5.5,27.4*,-13.8
COc1ccc(NC(=O)c2ccccc2)c([N+](=O)[O-])c1,2.6,-20.9,7.9,3.9,-0.6,-62.7
Cc1nc(C(=O)NCc2nc(-c3cccn3C)no2)cs1,nt,nt,nt,0.0,nt,nt
O=C(c1cc2cc([N+](=O)[O-])ccc2oc1=O)N1CCc2ccccc2C1,nt,nt,nt,-4.0,nt,nt
c1ccc2c(CNc3ccc(CNc4ncn[nH]4)cc3)cccc2c1,3.9,8.8,0.4,39.6*,0.2,-8.7
Cc1cc(C(=O)NC2CC3CCC(C2)N3S(C)(=O)=O)n(C)n1 (centres undefined),nt,nt,nt,-7.0,nt,nt
CNS(=O)(=O)c1cccc2cnccc12,nt,nt,nt,3.0,nt,nt
O=C(Nc1nc(-c2ccccn2)cs1)c1cc(Cl)ccc1[N+](=O)[O-],0.1,15.8,3.4,63.9*,-4.1,26.1
CN(C)CCN(C(=O)c1ccc(S(=O)(=O)N2CCCC2)cc1)c1nc2c(Cl)cccc2s1,nt,nt,nt,1.0,nt,nt
O=C(Nc1nnc(C2CCCO2)o1)c1ccc(S(=O)(=O)N2CCOCC2)cc1 (centres undefined),nt,nt,nt,4.0,nt,nt
CC(=O)NC(Cc1ccccc1)C(=O)OCC(=O)c1ccccc1 (centres undefined),12.7*,-8.6,-2.0,4.9,-2.8,0.9
SMILES,UGM FP inh,PrPC TRFRET,Rv3671c inh,SSB-PriA inh,FadD28 FP inh,PrP UTR inh
COCCN1CCCc2ccc(NS(=O)(=O)c3ccc(OC)cc3)cc21,nt,nt,nt,26.0,nt,nt
COc1ccc(-c2nc(CCNC(=O)CC3CCCC3)cs2)cc1OC,nt,nt,nt,4.0,nt,nt
O=C(NCc1ccc(Cl)cc1)N1CCC(c2nnc(-c3ccco3)s2)CC1,nt,nt,nt,-22.0,nt,nt
CCOc1ccccc1NC(=O)c1sc(=S)n(-c2ccc(OC)cc2OC)c1N,nt,nt,nt,25.0,nt,nt
COc1ccc(NC(=O)Cn2c(=O)oc3cc(S(=O)(=O)N4CCCC4)ccc32)c(OC)c1,3.4,7.7,5.0,-3.8,0.0,-15.2
COc1ccc(C2C(C(=O)c3cccs3)=C(O)C(=O)N2c2nncs2)cc1 (centres undefined),13.4*,0.6,-0.5,-16.2,-9.2,-38.0
COCCN1CCCc2ccc(NC(=O)c3ccc(Br)cc3)cc21,nt,nt,nt,61.0*,nt,nt
COc1ccc(N2C(=O)NC(=O)/C(=C\c3ccc([N+](=O)[O-])s3)C2=O)cc1,-1.0,-7.1,-34.9,8.3,35.6*,-5.3
Cc1cccn2cc(-c3cccc(N)c3)nc12,nt,nt,nt,52.0*,nt,nt
Cc1csc(NC(=O)CSc2ccc(-c3ccccn3)nn2)n1,-2.4,1.8,1.2,63.2*,-1.3,-23.3
CCOc1ccc(NC(=O)CCn2cnc3c(cnn3-c3ccc(F)cc3)c2=O)cc1,nt,nt,nt,-2.0,nt,nt
O=C1OC(c2cccs2)=N/C1=C\c1ccc(-c2cccc(Cl)c2)o1,2.9,-6.0,-6.9,91.2*,0.7,-5.5
CN1/C(=C\C=NO)C(C)(C)c2ccccc21,nt,nt,nt,-5.1,nt,nt
CCOC(=O)C1CCCN(c2ccc([N+](=O)[O-])c3nonc23)C1 (centres undefined),nt,-45.7,nt,-2.5,47.0*,-10.7
Cc1nn(-c2ccccc2)c(Cl)c1/C=N/Nc1ccc(S(=O)(=O)Nc2ccccc2C(=O)O)cc1[N+](=O)[O-],-0.2,-5.9,9.0,nt,12.0*,-19.7
O=C(NC[C@H](O)c1csc2ccccc12)c1ccc2c(c1)OCO2,nt,nt,nt,-11.0,nt,nt
Oc1c(Cl)cc(Cl)cc1/C=N/c1nccs1,-1.3,0.6,12.4,nt,0.2,-26.6
COCc1nc2ccccc2n1CC(=O)NC[C@H]1CCCO1,nt,nt,nt,-16.0,nt,nt
CN1/C(=C\C=C(C#N)C#N)C(C)(C)c2ccccc21,71.5*,8.1,1.5,-4.1,-1.6,7.0
CCCCNC(=S)NCc1ccc2c(c1)cc(C)n2C,2.8,9.2,8.0,82.5*,-3.5,-36.6
Cc1cccc(NC(=O)Cn2c(=O)oc3cc(S(=O)(=O)N4CCCC4)ccc32)n1,5.9,4.0,-6.1,1.7,14.3*,-4.9
CC(C)(C)OC(=O)NCCCCCNC(=O)c1nc[nH]c1C(=O)NCc1ccc(CNC(=O)OC(C)(C)C)cc1,2.6,24.6*,-8.7,-4.7,0.0,-5.7
CCCCC(=O)Nc1ncc(Cc2ccc(C)cc2)s1,nt,nt,nt,-17.0,nt,nt
O=C(NCc1c(F)cccc1F)c1ccc(OCc2nc(-c3ccco3)cs2)cc1,nt,nt,nt,-7.0,nt,nt
CCOC(=O)C1CCN(c2ccc(S(=O)(=O)C(F)(F)F)cc2[N+](=O)[O-])CC1,nt,nt,nt,35.0*,nt,nt
SMILES,UGM FP inh,PrPC TRFRET,Rv3671c inh,SSB-PriA inh,FadD28 FP inh,PrP UTR inh
Cc1ccc(C)c(NC(=O)c2cc3ccccc3o2)c1,0.5,6.5,nt,-19.2,-1.3,-50.2
O=S(=O)(O)c1ccc(O)c2cc(Nc3ccccc3)ccc12,nt,-0.5,nt,6.7,59.0*,-10.3
CC(C(=O)Nc1nc(-c2ccccn2)cs1)N1NC2=CCCC2=CC1=O (centres undefined),nt,nt,nt,95.0*,nt,nt
O=[N+]([O-])c1ccc(CNc2ccc(Cl)cc2)s1,0.2,-0.2,-10.3,11.8,10.1*,-15.8
CCOc1cc2c3c(c1)C1(Nc4ccccc4S1)C(=O)N3C(C)(C)CC2C (centres undefined),-0.7,-6.5,9.7,39.9*,-2.2,8.0
COc1ccc(NC(=O)C2CCN(c3ccc(-c4ccccc4OC)nn3)CC2)c(OC)c1,nt,nt,nt,-2.0,nt,nt
